# Reference: publication PMC7862700, “An all-to-all approach to the identification of sequence-specific readers for epigenetic DNA modifications on cytosine”
# Experiments:
# Experiment in all cases: DAPPL (digital affinity profiling via proximity ligation, sequencing); 10 mM Tris-HCl pH 7.5, 50 mM NaCl, 1 mM DTT, 4% glycerol, room temperature, 30 min; GST-TFs on glutathione beads, 16-mer random dsDNA library, 0.1% formaldehyde crosslink after washing; high values mean tight binding
# FEV = target: T1, FEV (Homo sapiens, UniProt Q99581 1-238); conditions: protein: recombinant; tags: N-terminal GST; dsDNA, one strand shown
# T1 sequence: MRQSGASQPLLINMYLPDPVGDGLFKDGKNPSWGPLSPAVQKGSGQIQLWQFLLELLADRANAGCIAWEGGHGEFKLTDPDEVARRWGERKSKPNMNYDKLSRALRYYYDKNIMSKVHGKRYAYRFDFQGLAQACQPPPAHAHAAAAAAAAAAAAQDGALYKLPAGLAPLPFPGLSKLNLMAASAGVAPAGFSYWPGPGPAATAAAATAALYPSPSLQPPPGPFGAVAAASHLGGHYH
# Method in brief: (§1)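 Beads coated with glutathione captured GST-fused human transcription factors that had been expressed in yeast, and the factors were then given DNA barcodes and pooled with a tag-only sample. The pools were incubated with 200 nmole of a random double-stranded 16-mer DNA library in Tris/NaCl/DTT/glycerol buffer for 30 min at room temperature, washed, crosslinked with 0.1% formaldehyde and proximity-ligated with BsaI/T4 ligase at 37 °C for 1 h. PCR amplification and Illumina NextSeq500 sequencing came last. Binding signal is each hexamer's read frequency for a factor divided by its frequency for the tag-only sample.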
# ETV5 = ETV5 (Homo sapiens, UniProt P41161 1-510); conditions: protein: recombinant; tags: N-terminal GST; dsDNA, one strand shown
# Method in brief: as §1
# HSF1 = HSF1 (Homo sapiens, UniProt Q00613 1-529); conditions: protein: recombinant; tags: N-terminal GST; chain copies: 3; dsDNA, one strand shown
# Method in brief: as §1
# SPIC = target: T2, SPIC (Homo sapiens, UniProt Q8N5J4 1-248); conditions: protein: recombinant; tags: N-terminal GST; dsDNA, one strand shown
# T2 sequence: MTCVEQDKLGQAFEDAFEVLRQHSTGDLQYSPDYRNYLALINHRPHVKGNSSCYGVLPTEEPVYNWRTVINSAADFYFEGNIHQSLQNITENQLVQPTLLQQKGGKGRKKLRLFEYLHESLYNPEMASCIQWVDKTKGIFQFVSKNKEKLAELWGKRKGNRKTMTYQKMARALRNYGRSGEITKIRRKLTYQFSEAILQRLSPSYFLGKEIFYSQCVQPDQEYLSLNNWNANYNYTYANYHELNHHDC
# Method in brief: as §1
# ELF4 = ELF4 (Homo sapiens, UniProt Q99607 1-663); conditions: protein: recombinant; tags: N-terminal GST; dsDNA, one strand shown
# Method in brief: as §1
# ELK4 = target: T3, ELK4 (Homo sapiens, UniProt P28324-2 1-405); conditions: protein: recombinant; tags: N-terminal GST; dsDNA, one strand shown
# T3 sequence: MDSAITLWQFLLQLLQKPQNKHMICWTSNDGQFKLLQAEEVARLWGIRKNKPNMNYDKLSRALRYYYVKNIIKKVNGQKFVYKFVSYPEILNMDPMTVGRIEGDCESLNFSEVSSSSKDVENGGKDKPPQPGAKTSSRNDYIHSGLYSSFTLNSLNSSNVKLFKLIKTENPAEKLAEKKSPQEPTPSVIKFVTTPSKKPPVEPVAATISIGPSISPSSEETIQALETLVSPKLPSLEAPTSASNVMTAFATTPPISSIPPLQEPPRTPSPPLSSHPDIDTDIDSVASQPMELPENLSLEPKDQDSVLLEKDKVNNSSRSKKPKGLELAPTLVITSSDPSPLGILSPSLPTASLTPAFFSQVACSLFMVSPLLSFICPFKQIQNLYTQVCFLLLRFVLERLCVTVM
# Method in brief: as §1
# ETV2 = target: T4, ETV2 (Homo sapiens, UniProt O00321 1-342); conditions: protein: recombinant; tags: N-terminal GST; dsDNA, one strand shown
# T4 sequence: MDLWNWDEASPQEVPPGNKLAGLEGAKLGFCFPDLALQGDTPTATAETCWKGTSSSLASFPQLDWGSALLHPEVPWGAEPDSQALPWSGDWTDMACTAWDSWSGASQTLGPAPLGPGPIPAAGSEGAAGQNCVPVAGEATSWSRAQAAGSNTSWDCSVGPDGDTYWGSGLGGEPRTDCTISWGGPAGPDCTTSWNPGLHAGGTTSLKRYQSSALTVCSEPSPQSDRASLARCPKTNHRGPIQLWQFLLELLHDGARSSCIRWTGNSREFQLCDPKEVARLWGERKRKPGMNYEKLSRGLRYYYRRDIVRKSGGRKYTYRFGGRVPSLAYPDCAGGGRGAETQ
# Method in brief: as §1
# ELF3 = target: T5, ELF3 (Homo sapiens, UniProt P78545 1-371); conditions: protein: recombinant; tags: N-terminal GST; dsDNA, one strand shown
# T5 sequence: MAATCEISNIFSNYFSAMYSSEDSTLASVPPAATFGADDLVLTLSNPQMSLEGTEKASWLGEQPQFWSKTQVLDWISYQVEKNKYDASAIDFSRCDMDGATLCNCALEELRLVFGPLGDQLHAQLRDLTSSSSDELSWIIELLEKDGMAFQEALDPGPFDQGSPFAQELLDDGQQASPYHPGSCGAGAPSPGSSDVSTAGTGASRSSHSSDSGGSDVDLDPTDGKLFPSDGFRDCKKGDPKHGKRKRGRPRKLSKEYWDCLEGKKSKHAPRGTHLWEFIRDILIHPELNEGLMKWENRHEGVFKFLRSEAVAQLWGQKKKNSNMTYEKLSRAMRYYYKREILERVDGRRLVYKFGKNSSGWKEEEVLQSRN
# Method in brief: as §1
# CRX = CRX (Homo sapiens, UniProt O43186 1-299); conditions: protein: recombinant; tags: N-terminal GST; dsDNA, one strand shown
# Method in brief: as §1
# ETV1 = ETV1 (Homo sapiens, UniProt P50549 1-477); conditions: protein: recombinant; tags: N-terminal GST; dsDNA, one strand shown
# Method in brief: as §1
# ERF = target: T6, ERF (Homo sapiens, UniProt P50548 1-548); conditions: protein: recombinant; tags: N-terminal GST; dsDNA, one strand shown
# T6 sequence: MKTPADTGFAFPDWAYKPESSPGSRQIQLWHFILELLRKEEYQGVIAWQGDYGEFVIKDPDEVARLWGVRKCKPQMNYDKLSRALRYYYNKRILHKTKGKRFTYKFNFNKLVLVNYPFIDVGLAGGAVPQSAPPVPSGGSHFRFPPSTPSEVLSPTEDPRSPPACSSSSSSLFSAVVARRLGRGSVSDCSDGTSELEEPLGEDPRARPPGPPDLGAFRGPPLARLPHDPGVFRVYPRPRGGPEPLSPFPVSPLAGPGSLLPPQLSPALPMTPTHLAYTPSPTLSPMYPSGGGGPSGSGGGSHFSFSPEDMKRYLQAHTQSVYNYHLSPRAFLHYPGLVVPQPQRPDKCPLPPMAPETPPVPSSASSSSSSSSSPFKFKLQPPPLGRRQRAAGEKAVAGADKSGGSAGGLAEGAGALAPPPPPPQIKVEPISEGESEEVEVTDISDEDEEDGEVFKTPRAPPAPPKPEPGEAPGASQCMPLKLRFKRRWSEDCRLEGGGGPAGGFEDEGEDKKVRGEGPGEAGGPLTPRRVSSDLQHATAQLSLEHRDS
# Method in brief: as §1
# ETV3L = target: T7, ETV3L (Homo sapiens, UniProt Q6ZN32 1-361); conditions: protein: recombinant; tags: N-terminal GST; dsDNA, one strand shown
# T7 sequence: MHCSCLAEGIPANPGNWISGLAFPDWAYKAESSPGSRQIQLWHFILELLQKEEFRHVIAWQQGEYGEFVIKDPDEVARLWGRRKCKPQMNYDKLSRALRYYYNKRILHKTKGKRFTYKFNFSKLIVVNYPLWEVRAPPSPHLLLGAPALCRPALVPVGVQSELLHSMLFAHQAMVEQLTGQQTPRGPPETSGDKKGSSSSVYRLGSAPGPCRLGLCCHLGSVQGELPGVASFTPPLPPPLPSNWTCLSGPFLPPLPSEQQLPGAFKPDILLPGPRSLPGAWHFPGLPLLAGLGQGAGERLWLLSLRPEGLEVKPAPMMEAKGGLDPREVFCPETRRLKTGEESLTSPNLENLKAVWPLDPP
# Method in brief: as §1
# ETS2 = target: T8, ETS2 (Homo sapiens, UniProt P15036 1-469); conditions: protein: recombinant; tags: N-terminal GST; dsDNA, one strand shown
# T8 sequence: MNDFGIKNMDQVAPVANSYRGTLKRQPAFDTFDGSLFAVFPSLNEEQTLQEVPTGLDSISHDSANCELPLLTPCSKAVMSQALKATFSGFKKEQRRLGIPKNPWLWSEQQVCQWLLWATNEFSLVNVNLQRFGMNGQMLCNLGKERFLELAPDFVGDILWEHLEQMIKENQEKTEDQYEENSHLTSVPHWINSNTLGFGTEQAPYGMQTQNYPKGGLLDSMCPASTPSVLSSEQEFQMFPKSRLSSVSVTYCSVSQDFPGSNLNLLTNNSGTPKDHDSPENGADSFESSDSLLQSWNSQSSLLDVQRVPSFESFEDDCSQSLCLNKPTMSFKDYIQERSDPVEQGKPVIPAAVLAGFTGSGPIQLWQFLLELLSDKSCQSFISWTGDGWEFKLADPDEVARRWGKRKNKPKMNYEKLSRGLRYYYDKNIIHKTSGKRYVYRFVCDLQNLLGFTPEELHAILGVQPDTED
# Method in brief: as §1
# SPDEF = target: T9, SPDEF (Homo sapiens, UniProt O95238 1-335); conditions: protein: recombinant; tags: N-terminal GST; dsDNA, one strand shown
# T9 sequence: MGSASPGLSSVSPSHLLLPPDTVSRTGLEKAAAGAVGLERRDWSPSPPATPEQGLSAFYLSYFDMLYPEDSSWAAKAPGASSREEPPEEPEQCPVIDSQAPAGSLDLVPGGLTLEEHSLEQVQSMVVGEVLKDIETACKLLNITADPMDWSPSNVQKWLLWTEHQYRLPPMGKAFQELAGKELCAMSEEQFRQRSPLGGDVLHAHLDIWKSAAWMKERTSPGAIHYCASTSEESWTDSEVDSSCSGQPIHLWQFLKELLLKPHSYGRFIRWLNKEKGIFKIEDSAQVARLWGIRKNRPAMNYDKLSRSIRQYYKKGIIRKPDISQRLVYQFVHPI
# Method in brief: as §1
# ETV7 = target: T10, ETV7 (Homo sapiens, UniProt Q9Y603 1-341); conditions: protein: recombinant; tags: N-terminal GST; dsDNA, one strand shown
# T10 sequence: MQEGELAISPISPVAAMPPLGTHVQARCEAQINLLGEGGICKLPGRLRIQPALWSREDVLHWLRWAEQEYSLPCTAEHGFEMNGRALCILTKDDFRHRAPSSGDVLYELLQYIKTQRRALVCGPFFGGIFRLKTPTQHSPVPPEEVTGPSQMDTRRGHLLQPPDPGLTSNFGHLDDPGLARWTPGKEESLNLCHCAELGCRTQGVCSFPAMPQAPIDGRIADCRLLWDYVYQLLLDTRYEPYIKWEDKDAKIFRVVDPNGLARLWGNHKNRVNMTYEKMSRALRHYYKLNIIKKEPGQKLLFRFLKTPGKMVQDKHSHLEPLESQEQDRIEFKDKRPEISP
# Method in brief: as §1
# ELF5 = target: T11, ELF5 (Homo sapiens, UniProt Q9UKW6-2 1-255); conditions: protein: recombinant; tags: N-terminal GST; dsDNA, one strand shown
# T11 sequence: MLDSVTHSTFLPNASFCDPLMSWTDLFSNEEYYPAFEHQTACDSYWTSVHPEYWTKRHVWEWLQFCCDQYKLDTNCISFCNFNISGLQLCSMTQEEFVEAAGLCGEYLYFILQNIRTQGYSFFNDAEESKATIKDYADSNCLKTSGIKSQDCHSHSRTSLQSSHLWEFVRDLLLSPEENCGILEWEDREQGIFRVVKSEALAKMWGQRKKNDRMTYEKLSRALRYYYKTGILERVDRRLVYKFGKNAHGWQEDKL
# Method in brief: as §1
# ETV3 = target: T12, ETV3 (Homo sapiens, UniProt P41162-2 1-143); conditions: protein: recombinant; tags: N-terminal GST; dsDNA, one strand shown
# T12 sequence: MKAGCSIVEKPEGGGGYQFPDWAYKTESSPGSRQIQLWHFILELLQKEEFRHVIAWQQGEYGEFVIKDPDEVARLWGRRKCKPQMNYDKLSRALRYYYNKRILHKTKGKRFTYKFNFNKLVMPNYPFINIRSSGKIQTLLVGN
# Method in brief: as §1
# ETV6 = ETV6 (Homo sapiens, UniProt P41212 1-452); conditions: protein: recombinant; tags: N-terminal GST; dsDNA, one strand shown
# Method in brief: as §1
# ETV1, sequence (P50549 whole entry): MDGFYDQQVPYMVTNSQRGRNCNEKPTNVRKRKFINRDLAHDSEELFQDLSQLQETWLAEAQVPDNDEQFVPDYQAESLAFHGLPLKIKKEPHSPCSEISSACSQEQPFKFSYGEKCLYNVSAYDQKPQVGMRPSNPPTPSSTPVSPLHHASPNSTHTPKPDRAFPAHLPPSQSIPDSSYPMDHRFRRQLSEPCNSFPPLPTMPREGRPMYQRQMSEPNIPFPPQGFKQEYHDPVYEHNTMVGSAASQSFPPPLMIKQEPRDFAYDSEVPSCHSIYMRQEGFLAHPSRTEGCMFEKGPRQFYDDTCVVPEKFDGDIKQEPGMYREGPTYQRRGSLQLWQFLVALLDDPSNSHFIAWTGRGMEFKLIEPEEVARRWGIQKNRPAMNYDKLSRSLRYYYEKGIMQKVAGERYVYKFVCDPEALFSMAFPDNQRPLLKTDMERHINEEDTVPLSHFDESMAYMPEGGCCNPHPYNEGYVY
# HSF1, sequence (Q00613 whole entry): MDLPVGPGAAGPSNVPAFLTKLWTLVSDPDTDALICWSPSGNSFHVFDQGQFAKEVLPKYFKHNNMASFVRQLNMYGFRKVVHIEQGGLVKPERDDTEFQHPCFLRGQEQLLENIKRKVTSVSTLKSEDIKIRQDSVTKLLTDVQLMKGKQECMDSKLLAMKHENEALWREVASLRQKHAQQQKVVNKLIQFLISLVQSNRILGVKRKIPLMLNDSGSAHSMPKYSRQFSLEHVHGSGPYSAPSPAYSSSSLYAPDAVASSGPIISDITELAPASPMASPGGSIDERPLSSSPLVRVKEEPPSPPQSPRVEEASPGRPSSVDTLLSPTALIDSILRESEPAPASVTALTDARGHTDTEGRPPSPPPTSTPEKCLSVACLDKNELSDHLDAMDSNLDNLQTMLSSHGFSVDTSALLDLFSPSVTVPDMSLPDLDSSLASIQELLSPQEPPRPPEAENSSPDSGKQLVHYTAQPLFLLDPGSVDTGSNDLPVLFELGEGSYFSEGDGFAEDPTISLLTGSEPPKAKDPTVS
# ETV5, sequence (P41161 whole entry): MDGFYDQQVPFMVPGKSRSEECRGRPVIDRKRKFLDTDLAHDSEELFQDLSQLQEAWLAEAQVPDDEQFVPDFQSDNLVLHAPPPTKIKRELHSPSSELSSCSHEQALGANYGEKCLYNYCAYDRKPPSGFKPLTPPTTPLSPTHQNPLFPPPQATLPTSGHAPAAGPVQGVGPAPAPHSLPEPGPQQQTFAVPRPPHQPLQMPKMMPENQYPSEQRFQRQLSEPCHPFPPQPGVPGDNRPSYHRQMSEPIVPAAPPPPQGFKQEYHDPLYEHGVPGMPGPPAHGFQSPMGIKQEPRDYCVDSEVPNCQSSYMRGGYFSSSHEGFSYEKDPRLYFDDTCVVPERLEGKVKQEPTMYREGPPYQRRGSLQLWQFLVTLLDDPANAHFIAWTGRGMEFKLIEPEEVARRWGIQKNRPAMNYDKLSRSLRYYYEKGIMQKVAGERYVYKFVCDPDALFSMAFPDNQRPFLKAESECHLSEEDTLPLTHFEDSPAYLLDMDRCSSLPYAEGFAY
# ETV6, sequence (P41212 whole entry): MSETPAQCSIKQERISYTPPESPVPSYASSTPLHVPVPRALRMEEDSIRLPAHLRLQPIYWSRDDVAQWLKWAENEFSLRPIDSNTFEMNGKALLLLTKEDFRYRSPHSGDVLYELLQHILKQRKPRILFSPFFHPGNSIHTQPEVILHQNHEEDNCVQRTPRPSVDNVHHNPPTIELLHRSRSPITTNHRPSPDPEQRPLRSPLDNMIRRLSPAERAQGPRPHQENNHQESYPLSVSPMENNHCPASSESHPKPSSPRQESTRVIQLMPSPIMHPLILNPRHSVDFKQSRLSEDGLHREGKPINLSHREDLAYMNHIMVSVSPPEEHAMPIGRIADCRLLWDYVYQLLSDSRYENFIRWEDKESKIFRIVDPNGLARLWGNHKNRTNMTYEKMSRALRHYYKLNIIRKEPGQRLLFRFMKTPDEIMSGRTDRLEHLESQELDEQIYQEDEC
# ELF4, sequence (Q99607 whole entry): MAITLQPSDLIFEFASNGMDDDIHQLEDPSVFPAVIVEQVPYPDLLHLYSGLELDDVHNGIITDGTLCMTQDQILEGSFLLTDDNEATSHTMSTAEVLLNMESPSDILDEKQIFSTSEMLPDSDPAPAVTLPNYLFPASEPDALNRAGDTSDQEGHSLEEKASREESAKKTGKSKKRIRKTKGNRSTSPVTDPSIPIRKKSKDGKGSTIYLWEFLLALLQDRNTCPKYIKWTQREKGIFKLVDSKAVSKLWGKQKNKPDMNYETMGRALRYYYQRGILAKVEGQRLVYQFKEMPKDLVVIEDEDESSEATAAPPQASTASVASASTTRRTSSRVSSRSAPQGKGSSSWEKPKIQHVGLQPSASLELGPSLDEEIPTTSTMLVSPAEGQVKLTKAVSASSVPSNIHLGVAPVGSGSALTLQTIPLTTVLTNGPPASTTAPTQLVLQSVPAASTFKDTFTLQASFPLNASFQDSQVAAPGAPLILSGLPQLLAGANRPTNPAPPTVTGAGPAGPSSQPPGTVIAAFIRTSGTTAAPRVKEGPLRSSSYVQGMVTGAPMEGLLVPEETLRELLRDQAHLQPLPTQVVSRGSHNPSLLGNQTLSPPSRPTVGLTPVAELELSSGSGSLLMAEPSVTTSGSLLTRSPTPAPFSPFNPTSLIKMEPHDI
# CRX, sequence (O43186 whole entry): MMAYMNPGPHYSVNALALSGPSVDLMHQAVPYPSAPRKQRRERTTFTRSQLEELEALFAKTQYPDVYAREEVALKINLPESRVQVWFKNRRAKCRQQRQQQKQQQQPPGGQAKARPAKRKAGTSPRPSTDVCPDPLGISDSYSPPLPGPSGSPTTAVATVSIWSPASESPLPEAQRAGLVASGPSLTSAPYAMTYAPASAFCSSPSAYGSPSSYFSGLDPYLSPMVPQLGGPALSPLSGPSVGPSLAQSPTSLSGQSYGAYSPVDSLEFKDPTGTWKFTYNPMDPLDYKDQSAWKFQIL
sequence,measurement,setting,value
CAACTA,binding signal,FEV,"1.27 fold enrichment (6-mer frequency, TF over GST control)"
same,binding signal,ETV5,"1.26 fold enrichment (6-mer frequency, TF over GST control)"
same,binding signal,HSF1,"1.2 fold enrichment (6-mer frequency, TF over GST control)"
same,binding signal,SPIC,"1.22 fold enrichment (6-mer frequency, TF over GST control)"
same,binding signal,ELF4,"1.31 fold enrichment (6-mer frequency, TF over GST control)"
same,binding signal,ELK4,"1.24 fold enrichment (6-mer frequency, TF over GST control)"
same,binding signal,ETV2,"1.18 fold enrichment (6-mer frequency, TF over GST control)"
same,binding signal,ELF3,"1.32 fold enrichment (6-mer frequency, TF over GST control)"
same,binding signal,CRX,"1.24 fold enrichment (6-mer frequency, TF over GST control)"
same,binding signal,ETV1,"1.24 fold enrichment (6-mer frequency, TF over GST control)"
same,binding signal,ERF,"1.24 fold enrichment (6-mer frequency, TF over GST control)"
same,binding signal,ETV3L,"1.29 fold enrichment (6-mer frequency, TF over GST control)"
same,binding signal,ETS2,"1.3 fold enrichment (6-mer frequency, TF over GST control)"
same,binding signal,SPDEF,"1.32 fold enrichment (6-mer frequency, TF over GST control)"
same,binding signal,ETV7,"1.24 fold enrichment (6-mer frequency, TF over GST control)"
same,binding signal,ELF5,"1.26 fold enrichment (6-mer frequency, TF over GST control)"
same,binding signal,ETV3,"1.2 fold enrichment (6-mer frequency, TF over GST control)"
same,binding signal,ETV6,"1.25 fold enrichment (6-mer frequency, TF over GST control)"
